Experiment in all cases: NCI-60 one-dose screen, 48 h (100 = growth as untreated, 0 = no growth, -100 = all killed)
Details in all cases: 10 µM unless noted

The test system of assay [1] is DU-145 prostate.
In assay [2] the test system is K-562 leukemia.
The subject of assay [3] is MALME-3M melanoma.
In assay [4] the test system is MDA-MB-231 breast.
Assay [5] has as its system RXF 393 renal.
Assay [6] has as its system SF-268 CNS.
Assay [7] concerns SF-295 CNS.
For assay [8], the system named is SF-539 CNS.
Assay [9] concerns UACC-257 melanoma.
Assay [10] has as its system M14 melanoma.

The panel holds about 83,000 compounds, 20% with a hit somewhere; the sample as a whole holds those more often.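 Each cell line was grown in a 96-well plate and treated with one concentration of compound for 48 hours. Values below 10 were considered active.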 Unmarked numbers belong to inactive results. Calls of active or inactive are those of the source.

In the case of `CCCN(CCC)c1ccc(/C=C/c2ccc3cc(OCC)ccc3n2)cc1`, the growth was 91.6% in assay [1]; 72.9% in [2]; 88% in assay [3]; 109% in assay [4]; 81.6% in [5]; 90.7% in assay [6]. In addition, the growth in assay [7] is 91.9%; in assay [8], 90.7%; in assay [9] it was 84.3%; in [10], 86.4%.
In the case of `Cc1cccc2c(=O)c3c(sc12)c(NCCCN)nc1ccccc13`, the growth in [1] was -19.8% (active); in [2], -34.6% (active); in assay [3], 13.9%; in [4] it was -32.4% (active); in assay [5], 31.5%; in assay [6], 46.2%. Also, the growth in assay [7] was 68%; in assay [8] it was 38.4%; in [9], 81.9%; in assay [10] it was -19.7% (active).
Take `O=[N+]([O-])c1ccc2nc(N/N=C/c3ccc(O)cc3)sc2c1`: the growth is 60.1% in [1]; 31.6% in assay [2]; 65% in [3]; 82.9% in [4]; 103% in assay [5]; 64.1% in [6]. For the same molecule, the growth was 86.7% in assay [7], 49.5% in assay [8], 66.6% in assay [9] and 83% in [10].
`O=C1C=CC(=O)N1CCCCCCCCCCN1C(=O)C=CC1=O`: the growth is 80.1% in [1]; 5.56% (active) in assay [2]; 70% in assay [3]; 104% in assay [4]; 76.6% in assay [5]; 103% in assay [6]. Besides, the growth in assay [7] was 73.7%; in [8], 91.1%; in assay [9], 76.1%; in [10], 77.8%.
Regarding `CCOC(=O)c1c(Cl)c2c(n1Cc1ccc(OC)cc1)-c1oncc1CCC2`, the growth in [1] was 118%; in [2], 92.1%; in [3], 119%; in assay [4], 77.2%; in assay [5], 80.5%; in [6], 95.9%. In addition, the growth was 99% in assay [7], 93.3% in assay [8], 96.1% in assay [9] and 108% in assay [10].
For `Cc1ccc(S(=O)(=O)N2CCc3ccc(O)c4c3C2Cc2ccc3c(c2-4)OCO3)cc1` (stereo not given), the growth was 10.3% in [1]; 15.1% in [2]; 61.8% in [3]; 6.15% (active) in [4]; 0.195% (active) in assay [5]; 37.2% in assay [6]. The growth in [7] was 14.3%; in assay [8], 3.96% (active); in assay [9] it was 45.6%; in assay [10] it was 5.43% (active).
For the molecule `O=c1[nH]c(=O)n(Cc2ccc(F)cc2)cc1F`, the growth in assay [1] is 110% [50 µM]; in [2], 86.7% [50 µM]; in [3] it was 101% [50 µM]; in [4], 101% [50 µM]; in assay [5], 111% [50 µM]; in [6], 99.1% [50 µM]. Moreover, the growth was 101% [50 µM] in [7], 100% [50 µM] in assay [8], 83.9% [50 µM] in assay [9] and 109% [50 µM] in assay [10].
Turning to `O=S(=O)(Nc1ncccn1)c1ccc(Nc2ccc3nnc(-c4ccncc4)n3n2)cc1`, the growth is 108% in assay [1]; 102% in assay [2]; 97.6% in assay [3]; 92.2% in [4]; 118% in assay [5]; 98.3% in assay [6]. Besides, the growth in [7] is 100%; in assay [8], 95.2%; in [9] it was 103%; in assay [10] it was 97.7%.
As for `COc1ccc2c(c1)c(=O)oc1c(C)c(OCC(C)=O)ccc12`, the growth in [1] was 86.8%; in assay [2] it was 102%; in assay [3] it was 112%; in [4] it was 114%; in assay [5] it was 103%; in assay [6], 85.6%. Further, the growth in assay [7] was 93.9%; in assay [8], 94.3%; in assay [9], 96.2%; in assay [10], 112%.
`COc1ccc(-c2nc3sc(C)cn3c2/C=C/C(=O)c2cc(OC)c(OC)c(OC)c2)cc1`: the growth in assay [1] is 82.2%; in [2] it was 75.6%; in [3], 39.3%; in assay [4] it was 39.5%; in assay [5], 84.5%; in [6] it was 73.4%. The growth in [7] is 51.3%; in assay [8], 77.6%; in assay [9] it was 50.8%; in assay [10], 43%.
In the case of `O=C1/C(=C/c2ccc(F)cc2)CN(Cc2cn(CCNc3ccnc4cc(Cl)ccc34)nn2)C/C1=C\c1ccc(F)cc1`, the growth in [1] is 5.98% (active); in assay [2] it was 5.23% (active); in assay [3], -80.6% (active); in assay [4] it was -39.7% (active); in [5] it was -97.2% (active); in [6] it was -80.2% (active). Further, the growth is -55.5% (active) in [7], -78.5% (active) in assay [8], -72.5% (active) in assay [9] and -49.7% (active) in assay [10].
Take `COC(=O)c1c2c(c(C)[n+]([O-])c1C)C(=O)C=C(NCc1ccc(F)cc1)C2=O`: the growth in [1] was -90.6% (active); in assay [2], 1.64% (active); in [3], -97.8% (active); in [4], -29.3% (active); in assay [5], -22.2% (active); in assay [6], -1.99% (active). The growth was -80% (active) in assay [7], -91.2% (active) in assay [8], -87.2% (active) in assay [9] and -69.3% (active) in [10].
As for `CCCC1=NNC(=O)C1`, the growth in assay [1] was 125%; in [2], 100%; in [3] it was 101%; in [4], 122%; in [5] it was 113%; in [6] it was 108%. Also, the growth in assay [7] is 97.5%; in assay [8], 89.8%; in [9], 90.9%; in [10] it was 104%.
Take `Cc1cc(NS(=O)(=O)c2ccc(NC(=O)COc3ccc(-c4cc5ccccc5[nH]4)cc3)cc2)no1`: the growth in assay [1] was 18.5%; in assay [2], 6.89% (active); in assay [3], 47.6%; in assay [4], 18.9%; in assay [5], -24.6% (active); in [6] it was 27.3%. Besides, the growth is 8.98% (active) in assay [7], 6.2% (active) in assay [8], 56.9% in assay [9] and -15.4% (active) in assay [10].

(Values after PubChem BioAssay (NCI).)
